The supplement of paper PMC6555819

Tests used:
Experiment in all cases: PBM binding z-score (relative to random genomic background probes); higher = stronger binding; sequences stand for … in GC…GCGATTGACAGCGTAGAATGAAGG
[1] = tested on: RARb homodimer (NR concentration 270 nM)
Outline: (§1)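 Scanned fluorescence from custom Agilent 4×180K protein-binding microarrays was regression-normalized. Binding z-scores use random background probes as reference. Ligand-free nuclear receptor dimers were incubated on the arrays for 1 h and detected with antibodies against each partner (one per run).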

[2] = tested on: RARg:RXRa (NR concentration 270 nM, RXRa partner concentration 90 nM)
Outline: as §1

[3] = tested on: RARg homodimer (NR concentration 270 nM)
Outline: as §1

[4] = tested on: RXRa DBDmut IVT, anti-RXR (DBD mutation: RXRa K156A/R161A, NR concentration 90 nM)
Outline: as §1

[5] = tested on: RXRa homodimer (NR concentration 180 nM)
Outline: as §1

[6] = tested on: THRa:RXRa (NR concentration 90 nM, RXRa partner concentration 90 nM)
Outline: as §1

[7] = tested on: THRa homodimer (NR concentration 90 nM)
Outline: as §1

[8] = tested on: VDR homodimer (NR concentration 270 nM)
Outline: as §1

Row | Sequence | PBM binding z-score [1] | PBM binding z-score [2] | PBM binding z-score [3] | PBM binding z-score [4] | PBM binding z-score [5] | PBM binding z-score [6] | PBM binding z-score [7] | PBM binding z-score [8]
1 | ATCGAAAGGTCGACGAGGTCAGTATACACCGTTT | 4.63 | 5.73 | 5.72 | 2.48 | 5.75 | 4.67 | 2.54 | 4.57
2 | CGTCCAAGGACATAGGAGGTCAGTGAAGACAGAT | 3.17 | 2.46 | 3.05 | 0.749 | 1.64 | 3.54 | 1.83 | 1.48
3 | ACTATTAGTTAACTTAGGGCAACCGATACGACGC | 0.839 | 0.89 | 1 | 0.837 | 0.532 | 1.88 | 0.447 | 0.283
4 | CCTACTCGGCCAAGGTCATTGATCAGTCAAAGCA | 3.33 | 3.95 | 3.71 | 2.24 | 3.6 | 3.36 | 2.98 | 3.83
5 | GCTCCGAGGACAAGGTCAGAGCTTTGTCCGTAGA | 3.24 | 3.01 | 3.47 | 1.05 | 2.25 | 3.55 | 2.3 | 0.674
6 | CCTTACGGGTAACTGACAGGTTATAGCATTTGGA | 0.321 | 0.742 | 0.501 | 0.0265 | 0.525 | 0.456 | -0.293 | -0.157
7 | GGAACGAGGGCAAAGTTGAGAGCATCTGTCGACG | 1.51 | 2.51 | 1.87 | 2.46 | 2.33 | 1.53 | -0.419 | 1.38
8 | CCTTACTGGTCACGAGGTTATAGCACGACGAGCG | 1.98 | 2.5 | 1.86 | 0.396 | 2.28 | 1.91 | 1.11 | 1.13
9 | CTTGCTAGGTCATGGTCAGCTAATCTACAGTATG | 3.07 | 3.94 | 4.57 | 1.95 | 2.77 | 2.96 | 1.27 | 0.195
10 | ACAGACAGGTGATGAAGGTAACTCAGGCTATCAT | 0.446 | 0.303 | 0.521 | -0.295 | 0.205 | 0.774 | 0.267 | -0.205
11 | TCTCGGAGGACACGAAGGTCACAGCTTTCCAGAG | 4.54 | 4.52 | 4.93 | 1.47 | 3.74 | 3.86 | 1.77 | 2.9
12 | CCTATTAGTTGACTATAAGGGCAACCGAAGCTCG | 1.42 | 1.15 | 0.934 | 0.543 | 0.351 | 1.79 | 0.969 | 0.425
13 | CCGACTGGGCCAAGGTTACCATAACGCACAGCCA | 0.94 | 0.614 | 0.453 | -0.285 | 0.719 | 1.07 | 0.784 | -0.176
14 | CTCGAAAGGTCGGTTCAGGTGAGTATACGGATAA | 2.52 | 2.64 | 2.62 | 1.52 | 2.23 | 5.09 | 1.1 | 2.34
15 | TCATATAGGTAAATAGGTGAAAGTCCGTAAGTTA | 1.17 | 1.26 | 0.407 | 1.39 | 1.62 | 0.865 | 0.0399 | 0.337
16 | CCGACTGGCGCAAGGTTACCATAACGCACAGCCA | 0.818 | 0.543 | 0.602 | 0.0804 | 0.892 | 1.23 | 0.443 | -0.0582
17 | CAAACTAGGTGAAAGGTCAAAGTCGAGCCAACCA | 4.61 | 7.35 | 6.17 | 2.27 | 8.91 | 4.19 | 1.31 | 2.49
18 | CCAGATAGGTGAGAAGGTAACTCAGCCTCGATTA | 0.492 | 0.647 | 0.649 | 0.238 | 0.44 | 0.177 | -0.0242 | -0.157
19 | GCAGACAGGTGAAACGCAGGTAAGTCAGGGTGGC | 0.216 | 0.37 | 0.249 | -0.846 | 0.479 | 0.9 | -0.575 | -0.728
20 | CCTCGGAGGAGAGAAGGTCAGAGCTGTCCGCTTT | 2.71 | 1.89 | 1.69 | -0.424 | 1.89 | 1.59 | -0.246 | -0.0749
21 | ATCGAAAGGTCTACGAGGTGAGTATACACCGTTT | 1.01 | 1.32 | 1.56 | -0.0758 | 1.11 | 2.26 | 0.606 | 0.124
22 | CCGACTCGGGCAAGGTTACCATAACGCACAGCCA | 1.08 | 1.01 | 0.939 | -0.233 | 1.11 | 1.19 | 0.176 | -0.43
23 | AGACCGAGGGCACGCTGAGTTGATAGCAGAGTAG | 1.33 | 2.22 | 2.06 | 1.49 | 1.31 | 1.77 | -0.237 | 1.75
24 | CAGCCTAGGTCAGCGCCAGTATAGGAGGAACGTT | 2.6 | 2.85 | 4.04 | 0.449 | 1.55 | 2.05 | 0.498 | -0.621
25 | CGAACTAGGTCAAGGACAATGAATCTCCGCACGC | 3.13 | 3.87 | 4.64 | 1.52 | 2.78 | 3.12 | 2.15 | 0.633
26 | AGAATGAGGTTAAGATCATGGAAACAGAATACAT | 0.492 | 1.94 | 1.49 | 0.788 | 2.62 | 2.2 | 0.477 | 0.212

Row | Sequence | PBM binding z-score [1] | PBM binding z-score [2] | PBM binding z-score [3] | PBM binding z-score [4] | PBM binding z-score [5] | PBM binding z-score [6] | PBM binding z-score [7] | PBM binding z-score [8]
27 | GCGACTGCGGCAAAGCAGGTTACCATAAGGTTGG | 0.0926 | -0.183 | -0.487 | -0.499 | -0.0388 | 0.953 | -0.402 | -0.315
28 | ATCTCAAGGTAAAGTTCAGTGAAAGATCGATAGA | 2.72 | 2.43 | 2.96 | 1.69 | 1.76 | 1.78 | 0.667 | 2.24
29 | CCTTACGGGTCACTGACATGTTATAGCATTTGGA | 3.05 | 4.89 | 4.58 | 2.2 | 5.13 | 2.61 | 0.312 | 1
30 | ACAAGCAGGCCAAGTTTGGGTCACTCAAACAAAG | 2.34 | 2.8 | 1.88 | -0.286 | 1.1 | 2.47 | 0.738 | -0.0153
31 | ACTAGTTGGTCAGCTGATGTCACACACAATTCGG | 1.06 | 0.65 | 1.08 | 0.494 | 0.485 | 1.29 | 0.161 | 0.144
32 | CAAACTAGGTCAACGTCAAAGTCGGTTTGTGCCA | 3.56 | 4.05 | 4.97 | 1.68 | 2.9 | 3 | 1.02 | 1.07
33 | CATGCTAGGTCATGGTCAGCTAATCTACAGTATG | 3.06 | 3.95 | 4.67 | 1.74 | 3.06 | 2.87 | 1.06 | 0.15
34 | TCGATTAGGTTACCAATGGGGCATTCAGCTTTCT | 1.09 | 1.39 | 0.551 | 1.2 | 0.573 | 0.894 | 0.0109 | -0.327
35 | CCTACTTGGTCAAGGTCACACACGCTATAGGTAC | 4.57 | 4.56 | 4.86 | 2.17 | 4.71 | 4.06 | 4.41 | 3.28
36 | TGTCAAAGTTCAAATGTAACGTAAGTATCCACAC | 3.94 | 5.53 | 5.93 | 4.69 | 5.3 | 2.16 | -0.283 | 4.11
37 | TCTTGTAGATCAAAGGTTCAGAAAGCCGAAGCCT | 0.917 | 0.795 | 0.335 | 1.32 | 1.29 | 0.166 | -0.308 | 1.5
38 | ATCTCTAGGTAAAAGTTCAGTGCATCCCGAGGAT | 2.59 | 1.85 | 1.81 | 0.951 | 1.49 | 1.43 | 0.48 | 2.21
39 | TATTGTAGATCAATAGAGGTTAAGAAAGTGCGCT | 1.44 | 1.05 | 0.855 | -0.302 | 1.36 | 2.32 | -0.234 | 0.323
40 | CCTGTTAGGTCATGGTCAGCTAATCTACAGTATG | 3.36 | 4.05 | 4.61 | 2 | 2.89 | 3.73 | 2.91 | 0.791
41 | ATATGTAAGTTAGCTGGGGTCATTCAGACTAGGC | 3.29 | 3.58 | 2.19 | 1.95 | 5.13 | 4.31 | 3.21 | 4.9
42 | TAGCCTAGGTCATTAGGCCAGTATAGTACGCATC | 2.93 | 3.47 | 3.8 | 1.54 | 2.1 | 2.4 | 0.34 | 0.922
43 | CCTGCTTGGTCATGGTCAGCTAATCTACAGTATG | 0.424 | 0.464 | 0.774 | 0.252 | 0.162 | -0.0915 | -0.506 | -0.205
44 | AGTCAAAGTGCACTAGGTAACGTAAGATTCAGCT | 0.614 | 0.916 | 1.26 | 0.965 | 0.453 | 0.43 | -0.285 | 0.442
45 | GATACAGTGTCAAGGCCAGAGTACGCGTATTGAT | 1.04 | 0.527 | 1.03 | 0.061 | 0.517 | 0.471 | -0.196 | 0.431
46 | TCTTGTAGATCAAGCAGGATAAGAAAGCCTGAGT | -0.48 | -0.278 | -0.0385 | 0.533 | -0.0789 | -0.341 | -0.704 | 0.105
47 | CAAACTAGGTCACAGAGGTCAAAGACCGTGCGTA | 5.43 | 7.3 | 7.86 | 3.1 | 7.71 | 4.68 | 2.81 | 6.4
48 | ACTAGCAGGCCAAGTTTGGGTCACCCAAACAAAG | 2.48 | 2.88 | 2.18 | -0.623 | 1.45 | 2.96 | 1.36 | 0.196
49 | CCAACTAGGTCACGAAAGGTCAAAGTCGAATGAC | 6.02 | 8.03 | 8.57 | 2.76 | 8.76 | 5.44 | 2.87 | 3.88
50 | CATACTGGGCCACGAAAGGTCATTGATTCAGTGA | 4.71 | 4.59 | 4.63 | 0.963 | 4.9 | 3.87 | 1.47 | 2.45
51 | CCGACTGGGGCATAAGGTTGCCATAAGCCAGCCC | 0.294 | 0.249 | 0.278 | -0.617 | -0.0266 | 0.276 | -0.00565 | -0.0503
52 | CCAGACCGGTGAAAGGTAACTCAGTCTGGTACGC | 0.414 | 0.36 | -0.096 | -0.727 | 0.696 | 0.429 | -0.178 | -0.186
